About 83,000 compounds went through this panel and 20% of them were active in at least one assay; those are over-represented in the sample as a whole.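 Percent growth is the endpoint: 0 to 100 indicates growth inhibition (40 means 60% inhibition), 0 means no net growth, and negative values indicate cell death.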 A number with no mark means an inactive call. Calls of active or inactive are those of the source. The calls were made as follows: active = growth percent below 10; inactive = the rest.
What was measured:
Test in all cases: NCI-60 one-dose screen, 48 h (100 = growth as untreated, 0 = no growth, -100 = all killed)
Conditions in all cases: 10 µM unless noted
[1] = test system: HCT-15 colon
[2] = test system: HT29 colon
[3] = test system: SNB-75 CNS
[4] = test system: SNB-19 CNS
[5] = test system: U251 CNS
[6] = test system: PC-3 prostate
[7] = test system: SK-MEL-5 melanoma
[8] = test system: UACC-62 melanoma
[9] = test system: LOX IMVI melanoma
[10] = test system: SK-MEL-28 melanoma
[11] = test system: EKVX NSCLC
[12] = test system: SN12C renal
[13] = test system: UO-31 renal
[14] = test system: TK-10 renal
[15] = test system: ACHN renal
[16] = test system: CAKI-1 renal
[17] = test system: A498 renal
[18] = test system: CCRF-CEM leukemia
[19] = test system: MOLT-4 leukemia

Compound | growth [1] | growth [2] | growth [3] | growth [4] | growth [5] | growth [6] | growth [7] | growth [8] | growth [9] | growth [10] | growth [11] | growth [12] | growth [13] | growth [14] | growth [15] | growth [16] | growth [17] | growth [18] | growth [19]
C1=C\COCc2cc(ccc2OCCN2CCCC2)Nc2nccc(n2)-c2cccc(c2)COC/1 | 1.31% (active) | -30.8% (active) | -95.8% (active) | 1.55% (active) | -22.6% (active) | 0.91% (active) | -96.5% (active) | -68.7% (active) | -70.2% (active) | -41.8% (active) | 0.564% (active) | -26.6% (active) | -29.2% (active) | 55.3% | 3.85% (active) | -44.8% (active) | -43.3% (active) | 4.28% (active) | -8.61% (active)
CN(C)C1CCN(C(=O)c2ccc(NC(=O)Nc3ccc(-c4nc(N5CCOCC5)nc(N5CCOCC5)n4)cc3)cc2)CC1 | 74.1% [2.5 µM] | -2.55% [2.5 µM] (active) | -51.7% [2.5 µM] (active) | 1.85% [2.5 µM] (active) | -10.5% [2.5 µM] (active) | 3.75% [2.5 µM] (active) | -39.1% [2.5 µM] (active) | -58.9% [2.5 µM] (active) | 0.487% [2.5 µM] (active) | -27.6% [2.5 µM] (active) | 40.3% [2.5 µM] | 3.23% [2.5 µM] (active) | 32.2% [2.5 µM] | -9.03% [2.5 µM] (active) | 55.6% [2.5 µM] | 10.2% [2.5 µM] | -54.1% [2.5 µM] (active) | 9.68% [2.5 µM] (active) | -7.96% [2.5 µM] (active)
COc1cc(N2CCC(N3CCN(C)CC3)CC2)ccc1Nc1ncnc(Nc2ccccc2S(=O)(=O)C(C)C)n1 | 103% | 84.1% | 101% | 98.6% | 101% | 93.7% | 110% | 102% | 103% | 105% | 105% | 107% | 98.7% | 108% | 98.5% | 104% | 114% | 92.9% | 89.9%
Cc1ccc(N)cc1CN1C(=O)c2ccccc2C1=O | 101% | 85.5% | 87% | 102% | 102% | 90.1% | 103% | 103% | 101% | 110% | 105% | 103% | 70.1% | 88.3% | 106% | 105% | 96.5% | 92.4% | 94.9%
Cn1cc(-c2cnn3c(N)c(Br)c([C@@H]4CCCNC4)nc23)cn1 | 60.6% | 23% | 20.5% | 52.1% | 61% | 42.8% | 28.6% | 63.7% | 22% | 72.5% | 58.7% | 37.6% | 28% | 33.4% | 19.8% | 17.3% | -8.93% (active) | 19.9% | 7.79% (active)
O=C(/C=C/c1ccc2c(c1)OCO2)c1c(O)c2ccccc2oc1=O | 97.1% | 96.6% | 87.7% | 115% | 101% | 95.9% | 111% | 96.7% | 94.6% | 112% | 108% | 106% | 90.1% | 113% | 102% | 95% | 107% | 103% | 77.6%
O=C(Cn1ccc2ccccc21)Nc1ccc(-c2nc3ccccc3s2)cc1 | 110% | 115% | 93.8% | 98.6% | 97.6% | 98% | 98.6% | 95% | 91.3% | 114% | 107% | 101% | 92.4% | 104% | 111% | 100% | 99.1% | 97% | 94.5%
COC(=O)[C@H](Cc1ccc(O)cc1)NC(=O)[C@@H](OC)[C@@H]1Cc2cc3cc(OC4CC(OC5CC(O)C(O)C(C)O5)C(O)C(C)O4)c(C)c(O)c3c(O)c2C(=O)[C@H]1OC1CC(OC2CC(OC3CC(C)(O)C(O)C(C)O3)C(O)C(C)O2)C(O)C(C)O1 (some centres undefined) | 47.5% | 3.68% (active) | -52.5% (active) | 8.72% (active) | 7.18% (active) | 13.4% | -53.3% (active) | -53.1% (active) | -31.2% (active) | -26.6% (active) | 21.5% | 13.3% | 18.1% | 23.5% | 4.06% (active) | 69.5% | -63.2% (active) | 11.1% | -1.8% (active)
C=CCN1C(=O)c2cccc3c(-c4ccc5c(c4)ncn5C4CCCCC4)ccc(c23)C1=O | 44.9% | 23.4% | 50.2% | 76.1% | 52% | 22.8% | -27.8% (active) | 44% | 50.3% | 76.7% | 52.9% | 61.5% | 34.5% | 69.9% | 55.3% | 52.2% | 76.9% | 33% | 5.4% (active)
Oc1ccc(C(c2ccc(O)cc2)C(Cl)(Cl)Cl)cc1 | 93.4% | 110% | 66.4% | 99.9% | 106% | 75.2% | 100% | 79.8% | 87.6% | 113% | 82.5% | 84.8% | 75.3% | 105% | 92.3% | 105% | 87.5% | 76.5% | 70.5%
Nc1cc(C(F)(F)F)c(-c2cc(N3CCOCC3)nc(N3CCOCC3)n2)cn1 | -10% (active) | -29.2% (active) | -69% (active) | 0.838% (active) | -2.08% (active) | -10.4% (active) | -75.5% (active) | -72.7% (active) | -44.6% (active) | -47.5% (active) | -13.4% (active) | -3.99% (active) | -34.4% (active) | -35.4% (active) | -8.54% (active) | -25.1% (active) | -80.4% (active) | 4.63% (active) | -11.9% (active)
C[C@@H](N)c1ccc(C(=O)Nc2ccnc3[nH]ccc23)cc1 | 68.3% | 32% | 6.4% (active) | 60.7% | 46.7% | 44.9% | 67.8% | 82.1% | 45.5% | 63% | 67% | 51.8% | 13.4% | 46.2% | 36.7% | 20.6% | 56.9% | 25.5% | 42.2%
COc1ccc2c(c1)cn1c3ccc(O)cc3nc(N)c21 | 18.5% | 21.2% | 15% | 26.9% | 23.7% | 19.9% | 17.8% | 32.5% | 24.2% | 42.6% | 41% | 34.6% | 15.6% | 25.2% | 27.4% | 26.9% | 38.6% | 23% | 18.5%
COc1cc2c(Nc3ccc(Br)cc3F)ncnc2cc1OCC1CCN(C)CC1 | 11.6% | 5.35% (active) | -59.8% (active) | 37.6% | 8.98% (active) | 39.1% | -66.3% (active) | -45.8% (active) | -45.6% (active) | -79.7% (active) | 35.4% | 16.9% | -88.3% (active) | -4.33% (active) | 9.47% (active) | 0.316% (active) | -71.1% (active) | 14.5% | 18.1%
O=C(c1c(F)ccc(NS(=O)(=O)N2CC[C@@H](F)C2)c1F)c1c[nH]c2ncc(-c3cnc(C4CC4)nc3)cc12 | 44.1% | 3.81% (active) | 37.7% | 52.8% | 42.4% | 46.5% | 22% | -22.9% (active) | 15.9% | -5.44% (active) | 58.5% | 48% | 25.9% | 41.7% | 34.5% | 16.7% | 62.7% | 47.6% | 16.3%
C/C(=C(/c1ccc(Cl)cc1)c1ccc(OCCN2CCCCCC2)cc1)c1ccccc1 | 20.3% | 8.45% (active) | 88.4% | 88.4% | 73.1% | 69.3% | 69.5% | 90% | 62.6% | 88% | 70.2% | 87.6% | 70.9% | 101% | 96.3% | 96.9% | 86% | 68.9% | 82%
